Assay results: PubChem BioAssay
For part of these data: Results with a measured potency or affinity are listed apart. Activity calls are given as the source filed them. Unless noted, the rule behind the calls is not given here.

Assays:
[1] = molecular target: Cell division control protein 42 homolog (Homo sapiens) (UniProt P60953); assay: activated mutant Cdc42 GTP-binding inhibitors, dose response, biochemical, multiplex bead flow cytometry, Bodipy-FL-GTP (AID 1333;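 active = fitted half-maximal concentration within the tested dose range, moderate curve steepness, a statistically real signal drop, and little compound fluorescence or tag-binding interference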)
Cell division control protein 42 homolog (Homo sapiens), sequence (P60953 whole entry, looked up): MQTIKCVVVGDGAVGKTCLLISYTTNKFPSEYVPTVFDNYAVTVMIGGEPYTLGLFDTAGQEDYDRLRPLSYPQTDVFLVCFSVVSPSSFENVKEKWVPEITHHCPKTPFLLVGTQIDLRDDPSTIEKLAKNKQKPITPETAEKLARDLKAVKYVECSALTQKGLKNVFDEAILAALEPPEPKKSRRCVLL

[2] = molecular target: Cell division control protein 42 homolog (Homo sapiens) (UniProt P60953); assay: wildtype Cdc42 GTP-binding inhibitors, dose response, biochemical, multiplex bead flow cytometry, Bodipy-FL-GTP (AID 1334;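 active = fitted half-maximal concentration within the tested range, moderate curve steepness, significant signal drop, and little compound fluorescence or bead-linkage interference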); details: bead-based flow cytometry, Bodipy-FL-GTP binding to GST-Cdc42; at 100 µM (top of the series) unless noted
[3] = molecular target: GTPase HRas (Homo sapiens) (UniProt P01112); assay: inhibitors of GTP binding to wildtype Ras, dose response, biochemical, multiplex bead flow cytometry (AID 1335;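 active = fitted half-maximal concentration within 10 nM to 100 µM, steepness 0.5 to 2, significant signal drop, low assay interference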); details: bead-based flow cytometry, Bodipy-GTP binding to GST-Ras; at 100 µM (top of the series) unless noted
GTPase HRas (Homo sapiens), sequence (P01112 whole entry, looked up): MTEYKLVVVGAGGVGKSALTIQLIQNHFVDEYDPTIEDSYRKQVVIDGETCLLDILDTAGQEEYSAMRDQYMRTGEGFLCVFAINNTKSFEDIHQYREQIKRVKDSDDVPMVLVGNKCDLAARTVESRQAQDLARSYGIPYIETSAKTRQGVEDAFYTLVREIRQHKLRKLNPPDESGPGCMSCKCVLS

[4] = test system: Ras-related protein Rab-7a (dog), GTP binding; assay: Rab7 GTP binding inhibitors, potency, dose response, biochemical, wildtype, multiplex bead flow cytometry (AID 1336)
[5] = molecular target: Ras-related C3 botulinum toxin substrate 1 (Homo sapiens) (UniProt P63000); assay: wildtype Rac1 GTP binding inhibitors, dose response, biochemical, multiplex bead flow cytometry (AID 1340;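 active = dose curve with midpoint inside tested range, moderate steepness, plateau gap beyond fit error, low compound glow and bead-link interference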); details: GST-Rac1 beads, Bodipy-FL-GTP binding; at 100 µM (top of the series) unless noted
[6] = molecular target: GTPase HRas (Homo sapiens) (UniProt P01112); assay: activated Ras mutant GTP binding inhibitors, dose response, biochemical, multiplex bead flow cytometry (AID 1341;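 active = dose-response curve with midpoint inside the tested range, moderate steepness, significant amplitude and little compound fluorescence or bead-attachment interference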;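 note: GST-tagged constitutively activated Ras mutant immobilized on beads and multiplexed with other GTPases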)

COc1ccc(-c2c(C)[nH]n3c(=O)c(Cc4ccccc4)c(C)nc23)cc1
outcome [1]: inactive | fluorescence, percent of control (lower = inhibition) [2]: 33.9% | GTP binding, percent of control [3]: 79% | outcome [4]: inactive | GTP binding signal, raw median fluorescence (lower = inhibition) (MCF (arbitrary fluorescence units)) [5]: 217 | outcome [6]: inactive

COc1cc2[nH]c(=S)nc(NC3CCCC3)c2cc1OC
outcome [1]: inactive | fluorescence, percent of control (lower = inhibition) [2]: 25.9% | GTP binding, percent of control [3]: 56.7% | outcome [4]: inactive | GTP binding signal, raw median fluorescence (lower = inhibition) (MCF (arbitrary fluorescence units)) [5]: 124 | outcome [6]: inactive

CCOc1ccc2nc(NC(=O)CSc3nc(-c4ccccc4)c(C#N)c(=O)[nH]3)sc2c1
outcome [1]: inactive | fluorescence, percent of control (lower = inhibition) [2]: 25.1% | GTP binding, percent of control [3]: 70% | outcome [4]: inactive | GTP binding signal, raw median fluorescence (lower = inhibition) (MCF (arbitrary fluorescence units)) [5]: 240 | outcome [6]: inactive

CCCNC(=O)Cn1c(=O)/c(=C\c2ccc(-c3ccc([N+](=O)[O-])cc3)o2)s/c1=C\C(=O)C(C)(C)C
outcome [1]: inactive | fluorescence, percent of control (lower = inhibition) [2]: 115% | GTP binding, percent of control [3]: 126% | outcome [4]: inactive | GTP binding signal, raw median fluorescence (lower = inhibition) (MCF (arbitrary fluorescence units)) [5]: 300 | outcome [6]: inactive

S=c1[nH]nc(-c2ccco2)n1-c1ccc(Cl)cc1
outcome [1]: inactive | fluorescence, percent of control (lower = inhibition) [2]: 28.4% | GTP binding, percent of control [3]: 67.6% | outcome [4]: inactive | GTP binding signal, raw median fluorescence (lower = inhibition) (MCF (arbitrary fluorescence units)) [5]: 209 | outcome [6]: inactive

O=C(C[n+]1cccc2ccccc21)c1ccc(NC(=O)c2ccccc2)cc1
outcome [1]: inactive | fluorescence, percent of control (lower = inhibition) [2]: 75.8% | GTP binding, percent of control [3]: 123% | outcome [4]: inactive | GTP binding signal, raw median fluorescence (lower = inhibition) (MCF (arbitrary fluorescence units)) [5]: 332 | outcome [6]: inactive

COc1cc2[nH]c(=S)nc(NCCCOC(C)C)c2cc1OC
outcome [1]: inactive | fluorescence, percent of control (lower = inhibition) [2]: 38.7% | GTP binding, percent of control [3]: 50.6% | outcome [4]: inactive | GTP binding signal, raw median fluorescence (lower = inhibition) (MCF (arbitrary fluorescence units)) [5]: 116 | outcome [6]: inactive

CN(C)c1ccc(/C=C/c2ccc3c4ccccc4ccc3[n+]2-c2ccccc2)cc1
outcome [1]: inactive | fluorescence, percent of control (lower = inhibition) [2]: 40% | GTP binding, percent of control [3]: 69.7% | outcome [4]: inactive | GTP binding signal, raw median fluorescence (lower = inhibition) (MCF (arbitrary fluorescence units)) [5]: 236 | outcome [6]: inactive

Cc1ccc(OCCn2c(SCC(=O)O)nc3ccccc32)cc1
outcome [1]: inactive | fluorescence, percent of control (lower = inhibition) [2]: 59% | GTP binding, percent of control [3]: 86.2% | outcome [4]: inactive | GTP binding signal, raw median fluorescence (lower = inhibition) (MCF (arbitrary fluorescence units)) [5]: 35.2 | outcome [6]: inactive

Cc1nn(-c2ccc(F)cc2)c(Cl)c1/C=C(\CCC(=O)O)c1nc2ccccc2s1
outcome [1]: inactive | fluorescence, percent of control (lower = inhibition) [2]: 64.7% | GTP binding, percent of control [3]: 53.6% | outcome [4]: inactive | GTP binding signal, raw median fluorescence (lower = inhibition) (MCF (arbitrary fluorescence units)) [5]: 164 | outcome [6]: inactive

Cc1ccc(C)c(OCc2ccc(C(=O)O)o2)c1
outcome [1]: inactive | fluorescence, percent of control (lower = inhibition) [2]: 63.2% | GTP binding, percent of control [3]: 87.7% | outcome [4]: inactive | GTP binding signal, raw median fluorescence (lower = inhibition) (MCF (arbitrary fluorescence units)) [5]: 39.9 | outcome [6]: inactive

O=C(Nc1ccc(S(=O)(=O)N2CCCc3ccccc32)cc1)C1CCCO1 (stereo not given)
outcome [1]: inactive | fluorescence, percent of control (lower = inhibition) [2]: 33.2% | GTP binding, percent of control [3]: 79.9% | outcome [4]: inactive | GTP binding signal, raw median fluorescence (lower = inhibition) (MCF (arbitrary fluorescence units)) [5]: 286 | outcome [6]: inactive

Nc1ccc2c(c1)C(=O)C(=O)c1ccccc1-2
outcome [1]: inactive | fluorescence, percent of control (lower = inhibition) [2]: 22.1% | GTP binding, percent of control [3]: 57.5% | outcome [4]: inactive | GTP binding signal, raw median fluorescence (lower = inhibition) (MCF (arbitrary fluorescence units)) [5]: 73.8 | outcome [6]: inactive

COc1ccc(-n2c(NC(=O)c3ccc(Br)o3)c(C#N)c3nc4ccccc4nc32)cc1
outcome [1]: inactive | fluorescence, percent of control (lower = inhibition) [2]: 24.6% | GTP binding, percent of control [3]: 72.7% | outcome [4]: inactive | GTP binding signal, raw median fluorescence (lower = inhibition) (MCF (arbitrary fluorescence units)) [5]: 169 | outcome [6]: inactive

CCCCCCNc1cc2n(c(=O)n1)CCc1cc(OC)c(OC)cc1-2
outcome [1]: inactive | fluorescence, percent of control (lower = inhibition) [2]: 44.7% | GTP binding, percent of control [3]: 104% | outcome [4]: inactive | GTP binding signal, raw median fluorescence (lower = inhibition) (MCF (arbitrary fluorescence units)) [5]: 128 | outcome [6]: inactive

OCCC1CN(Cc2ccccc2O)CCN1CCc1ccccc1 (stereo not given)
outcome [1]: inactive | fluorescence, percent of control (lower = inhibition) [2]: 34.2% | GTP binding, percent of control [3]: 82.7% | outcome [4]: inactive | GTP binding signal, raw median fluorescence (lower = inhibition) (MCF (arbitrary fluorescence units)) [5]: 255 | outcome [6]: inactive

CC(C)NC(=O)C12CC3CC(C1)CC(n1cnc(Cl)n1)(C3)C2
outcome [1]: inactive | fluorescence, percent of control (lower = inhibition) [2]: 41.5% | GTP binding, percent of control [3]: 89.6% | outcome [4]: inactive | GTP binding signal, raw median fluorescence (lower = inhibition) (MCF (arbitrary fluorescence units)) [5]: 319 | outcome [6]: inactive

CCCc1cc(-n2ccnc2)n2c(nc3ccccc32)c1C#N
outcome [1]: inactive | fluorescence, percent of control (lower = inhibition) [2]: 172% | GTP binding, percent of control [3]: 195% | outcome [4]: inactive | GTP binding signal, raw median fluorescence (lower = inhibition) (MCF (arbitrary fluorescence units)) [5]: 212 | outcome [6]: inactive

Oc1c(C=Nc2ccccc2)sc(=S)n1Cc1ccccc1
outcome [1]: inactive | fluorescence, percent of control (lower = inhibition) [2]: 34.6% | GTP binding, percent of control [3]: 75.7% | outcome [4]: inactive | GTP binding signal, raw median fluorescence (lower = inhibition) (MCF (arbitrary fluorescence units)) [5]: 232 | outcome [6]: inactive

COc1cccc(Nc2ccccc2C(=O)O)c1
outcome [1]: inactive | fluorescence, percent of control (lower = inhibition) [2]: 92.6% | GTP binding, percent of control [3]: 107% | outcome [4]: inactive | GTP binding signal, raw median fluorescence (lower = inhibition) (MCF (arbitrary fluorescence units)) [5]: 78.2 | outcome [6]: inactive

O=C(O)c1cc(N2N=C(C(F)(F)F)/C(=C/C=C/c3ccco3)C2=O)ccc1Cl
outcome [1]: inactive | fluorescence, percent of control (lower = inhibition) [2]: 22.4% | GTP binding, percent of control [3]: 69.8% | outcome [4]: inactive | GTP binding signal, raw median fluorescence (lower = inhibition) (MCF (arbitrary fluorescence units)) [5]: 174 | outcome [6]: inactive

COc1cccc(CNCc2ccc(C(=O)O)s2)c1
outcome [1]: inactive | fluorescence, percent of control (lower = inhibition) [2]: 61.9% | GTP binding, percent of control [3]: 84.8% | outcome [4]: inactive | GTP binding signal, raw median fluorescence (lower = inhibition) (MCF (arbitrary fluorescence units)) [5]: 32.9 | outcome [6]: inactive

Cc1cc(C(=O)O)sc1CNc1ccc(Cl)cc1
outcome [1]: inactive | fluorescence, percent of control (lower = inhibition) [2]: 63.1% | GTP binding, percent of control [3]: 88.6% | outcome [4]: inactive | GTP binding signal, raw median fluorescence (lower = inhibition) (MCF (arbitrary fluorescence units)) [5]: 34.7 | outcome [6]: inactive

COc1ccc(/C=C2\CCCC3C2=NN(C(=O)c2scnc2C)C3c2ccc(OC)c(OC)c2)cc1OC (stereo not given)
outcome [1]: inactive | fluorescence, percent of control (lower = inhibition) [2]: 76.7% | GTP binding, percent of control [3]: 122% | outcome [4]: inactive | GTP binding signal, raw median fluorescence (lower = inhibition) (MCF (arbitrary fluorescence units)) [5]: 138 | outcome [6]: inactive

Cc1nc2ncccn2c1-c1csc(Nc2ccc(O)cc2)n1
outcome [1]: inactive | fluorescence, percent of control (lower = inhibition) [2]: 20.9% | GTP binding, percent of control [3]: 46.8% | outcome [4]: inactive | GTP binding signal, raw median fluorescence (lower = inhibition) (MCF (arbitrary fluorescence units)) [5]: 106 | outcome [6]: inactive

Cc1cc(C)n(Cc2n[nH]c(=S)n2Cc2ccccc2)n1
outcome [1]: inactive | fluorescence, percent of control (lower = inhibition) [2]: 106% | GTP binding, percent of control [3]: 189% | outcome [4]: inactive | GTP binding signal, raw median fluorescence (lower = inhibition) (MCF (arbitrary fluorescence units)) [5]: 198 | outcome [6]: inactive

CC(C)(C)C(=O)C#Cc1ccccc1
outcome [1]: inactive | fluorescence, percent of control (lower = inhibition) [2]: 53.5% | GTP binding, percent of control [3]: 203% | outcome [4]: inactive | GTP binding signal, raw median fluorescence (lower = inhibition) (MCF (arbitrary fluorescence units)) [5]: 55.8 | outcome [6]: inactive

CCOc1ccc(C2=Nn3c(nnc3-c3ccco3)SC2)cc1
outcome [1]: inactive | fluorescence, percent of control (lower = inhibition) [2]: 33.2% | GTP binding, percent of control [3]: 75.2% | outcome [4]: inactive | GTP binding signal, raw median fluorescence (lower = inhibition) (MCF (arbitrary fluorescence units)) [5]: 179 | outcome [6]: inactive

CN(C)c1ccc(/C=C2\SC(=S)N(Nc3ncc(C(F)(F)F)cc3Cl)C2=O)cc1
outcome [1]: inactive | fluorescence, percent of control (lower = inhibition) [2]: 139% | GTP binding, percent of control [3]: 236% | outcome [4]: inactive | GTP binding signal, raw median fluorescence (lower = inhibition) (MCF (arbitrary fluorescence units)) [5]: 230 | outcome [6]: inactive

COc1cc(N2CCCC2)c(OC)cc1/C=C(/C#N)c1ccc(Br)cc1
outcome [1]: inactive | fluorescence, percent of control (lower = inhibition) [2]: 104% | GTP binding, percent of control [3]: 117% | outcome [4]: inactive | GTP binding signal, raw median fluorescence (lower = inhibition) (MCF (arbitrary fluorescence units)) [5]: 258 | outcome [6]: inactive
